Compounds with a hit are over-represented: about 1.2% of the library has one in this group of screens.
CtBP-E1A blk: qHTS Assay for Inhibitors of the CtBP/E1A Interaction; activity change, % (test concentration not listed); actives 0.49% (n = 340,000); AlphaScreen GST-E1A/His-CtBP binding, 1536-well; stronger effect = lower value; CtBP / adenovirus E1A interaction (AlphaScreen)
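Steps: dispense buffer (Tris pH 8.0, NaCl 300 mM, TCEP 1 mM, BSA, Tween 20); add 5X protein mix (GST-E1A, His-CtBP, 125 nM each); pin 23 nL compound; 2 h at 37 °C, dark; add 5X beads (50 ug/mL); 1 h; read.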
Six1-Eya2 inh: qHTS Assay for Inhibitors of the Six1/Eya2 Interaction | activity change, % (concentration not given with the values) | Homeobox protein SIX1 (Homo sapiens) + Protein phosphatase EYA2 (Homo sapiens), … | actives 0.56% (n = 360,000) | AlphaScreen GST-Six1/His-Eya2 binding, biochemical; stronger effect = lower value
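Compounds are tested against tagged Six1 and Eya2 proteins bridged by glutathione donor and nickel acceptor beads; after a one-hour incubation at 37 °C without light, AlphaScreen emission is recorded.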
Akt phos inh: HTS Assay for Inhibitors of Akt Phophorylation: Primary Screen. AID 651550, 2012. actives 0.32% (n = 360,000). Neuro2A IGF-stimulated pAkt S473 HTRF, 20 min; stronger effect = lower value. activity change, % for hits at 50 µM; in the data active means activity change below about -80%; inconclusive means mostly about -51% to -80%
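Single-point screen (50 µM final compound) in Neuro2A cells stimulated 20 min with 6 nM IGF at 37 deg C. After lysis, Ser473-phosphorylated Akt read by HTRF (ex 330 nm, em 615/665 nm) as the 665/615 ratio.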
CCT chaperon mod: High-Throughput Screening for Modulators of Cytosolic Chaperonin Activity | purified chaperonin ATPase assay, HTRF ADP detection, 30 min | activity change, % (concentration not given with the values), hits read low | actives 0.3% (n = 360,000); in the data active means activity change below about -30%
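First, chaperonin was dispensed at 40 nM or 20 nM final depending on batch activity. Next, compounds were pinned at 76 uM and ATP added at 10 uM. After 30 min at 37 °C, ADP detection reagents ran 30 min at ambient temperature.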
Large screens that a line does not name were inactive. Unless noted, no stated cut-off is given here; in the data, active means activity change below about -65%; inconclusive means mostly about -30% to -63%; inactive means weaker than that.

O=C(CSc1nc2ncc(Cl)cc2[nH]1)N1CCC(Cc2ccccc2)CC1	none
COCC1CCN(Cc2cn(-c3ccccc3F)nc2-c2cc(C)sc2C)CC1	none
CNc1cncc(-c2cccc(NS(C)(=O)=O)c2)n1	CtBP-E1A blk -67, Six1-Eya2 inh inconclusive
COc1cccc(/C=N/NC(=S)NC2CC3CCC2C3)c1OC (stereo not given)	none (no result: CtBP-E1A blk)
CCCCN(CC)C(=O)CSc1nc2n[nH]c(C)c2c(=N)n1-c1cccc(C)c1	none (no result: CtBP-E1A blk)
Cc1ccc(CNC(=O)C2c3ccccc3C(=O)N3CCc4ccccc4C23)o1 (stereo not given)	Akt phos inh -100.1%
CCOC(=O)c1cnc(-n2[nH]c(C)cc2=O)[nH]c1=O	CtBP-E1A blk -92, Six1-Eya2 inh -77
Cc1cc(C)c(C#N)c(Nc2cccc(C)c2C)n1	CCT chaperon mod -44
CC(C)C(NC(=O)c1ccccc1)C(=O)OCC(=O)N1CCCCC1 (stereo not given)	CCT chaperon mod -39.9
FC(F)(F)c1cnc(C(c2ccccc2)c2ncn[nH]2)c(Cl)c1 (stereo not given)	none
COC(=O)c1sccc1NC(=O)c1cc(-c2ccc(C)cc2C)nc2ccccc12	Akt phos inh -117%
c1ccc(-c2nnc(-c3ccccn3)c(-c3ccccn3)n2)nc1	CtBP-E1A blk inconclusive
COc1ccc(C(=O)Oc2c(CN3CCOCC3)cc(Cl)c3cccnc23)cc1	CtBP-E1A blk -65, Six1-Eya2 inh inconclusive
CCOC(=O)[C@H]1[C@H]2COc3ccc(OC)cc3[C@@H]2N2C(=O)c3cc(C)ccc3NC(=O)[C@@]12C	none
CC(Cc1ccccc1)=NNc1ccc([N+](=O)[O-])cc1[N+](=O)[O-]	CtBP-E1A blk inconclusive, Six1-Eya2 inh -65
Cc1ccc(N2CC(C(=O)Nc3cccnc3)CC2=O)cc1Cl (stereo not given)	none
Cc1nnc(SCC(=O)Nc2ccc(OC(F)F)c(Cl)c2)n(N)c1=O	CCT chaperon mod -40.3
CCOc1ccc2c(c1)-c1c(ssc1=S)C(C)(C)N2C	CtBP-E1A blk -71, Six1-Eya2 inh inconclusive
CC1=NCCN1CCNC(=O)Nc1ccc(C(C)(C)C)cc1	none
CSc1nnc(C)c(/C=C/Nc2ccc(F)cc2)n1	CtBP-E1A blk inconclusive, Six1-Eya2 inh inconclusive
CCNc1cc2n(c(=O)n1)CCc1cc(OC)c(OC)cc1-2	Six1-Eya2 inh inconclusive
Cn1cc(Br)c(C(=O)Nc2sc3c(c2C(N)=O)CCC3)n1	CtBP-E1A blk -78.8, Six1-Eya2 inh -71.5
C[C@H](CO)N1C[C@H](C)[C@@H](CN(C)S(C)(=O)=O)Oc2ccc(NC(=O)CCC(F)(F)F)cc2C1=O	none
O=C(CSc1ccc(-c2ccccn2)nn1)c1ccc(F)cc1	none
COc1ccc(C(=O)COC(=O)C2CC3CCCC(C2)C3=O)cc1Br (stereo not given)	none
FC(F)(F)c1cc(C(F)(F)F)c2ccc(N/N=C/c3ccccc3)nc2n1	none
Cn1c(C(=O)NCc2cccs2)cc2c(=O)n(C)c3ccccc3c21	none
CCC1(CCC(C)C)SC(N)=NC1=O (stereo not given)	none
COc1cc(C(=O)Oc2c(OC)cc(C(=S)N3CCOCC3)cc2OC)cc(OC)c1OC	none
Cc1cc(C)nc(SC2=CS(=O)(=O)c3ccccc32)n1	none
COC(=O)C1C(O)=C(C=NCc2ccccc2)C(=O)CC1(C)C (stereo not given)	Akt phos inh -114%
C1CCC(Nc2nnnn2C2CCCCC2)CC1	Akt phos inh -104%
COc1ccccc1NNC(=O)c1cccnc1Oc1ccccc1	none
COc1ccc(CCNc2ncnc3c2[nH]c2cc(OC)c(OC)cc23)cc1OC	Six1-Eya2 inh inconclusive
C/C(=N\NC(=O)c1cccc(Br)c1)c1ccccn1	Six1-Eya2 inh -90.0
O=C(Nc1nc2ccccc2[nH]1)C1CC(=O)N(c2ccc3c(c2)OCCO3)C1 (stereo not given)	Akt phos inh -111.8%
COc1cc2[nH]c(=S)nc(NCCc3ccc(C)cc3)c2cc1OC	CtBP-E1A blk -86.8, Six1-Eya2 inh inconclusive
NC(=O)c1ccccc1N/C=C/C(=O)c1ccco1	CCT chaperon mod -60
COc1cccc(C(=O)c2c(C)c(CCC#N)n3ccccc23)c1	none

Bioassay records from PubChem BioAssay.
